Assay: probe aLefty1 binding on compound microarray – biochemical, small-molecule microarray, 635/667 nm fluorescence, primary screen (AID 1153);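 note: score merges spot fluorescence with signal-to-noise ratio from the scanned slide images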
Conditions: higher = more signal

SMILES	composite z-score
CCOC(=O)[C@H](Cc1ccccc1)NC(=O)CCC1CC(OC(=O)NCc2ccc3c(c2)OCO3)CC2(CCCC(COC(=O)NCCOC)O2)O1 (stereo not given in full)	-0.0428
CCOC(=O)[C@H](Cc1ccccc1)NC(=O)CCC1CC(OC(=O)NCc2ccc3c(c2)OCO3)CC2(CCCC(COC(=O)NCCCN3CCCC3=O)O2)O1 (stereo not given in full)	-0.572
COC(=O)[C@H](C)NC(=O)CCC1CC(OC(=O)NCCc2ccc(F)cc2)CC2(CCCC(COC(=O)NCCOc3ccccc3)O2)O1 (stereo not given in full)	0.0169
O=C1CCCC=C1C(O)C1CCCCC1 (stereo not given)	-0.312
CCOC(=O)NN=C1C[C@@H](O)[C@@H](O)[C@@H]2[C@@H]3C(=O)N(c4ccc(F)cc4F)C(=O)[C@@H]3CC[C@H]12	-0.0106
CC(=O)OC[C@H]1O[C@H](CC=NO[C@@H](C)c2cc(-c3c(C)cc(C)cc3C)no2)C=C[C@@H]1OC(C)=O	-0.101
CCOC(=O)CCN1C(=O)[C@H]2[C@H]3[C@H](O)[C@H](O)CC(=NO[C@@H]4O[C@H](CO)[C@@H](O)[C@H](O)[C@H]4O)[C@H]3CC[C@H]2C1=O	0.493
CCOC(=O)[C@H](CC(C)C)NC(=O)CCC1CC(OC(=O)NCCc2ccc(F)cc2)CC2(CCCC(COC(=O)NCc3cccc(C(F)(F)F)c3)O2)O1 (stereo not given in full)	0.0437
C[C@H]1CC[C@@H](C(=O)O)N[C@@H]1c1cccc(N2CCCC2=O)c1	-0.103
CC(=O)OC[C@H]1O[C@@H](ON=C2[C@H]3CCn4c(=O)n(-c5ccccc5)c(=O)n4[C@H]3[C@H](O)[C@@H]3O[C@H]23)[C@H](OC(C)=O)[C@@H](OC(C)=O)[C@@H]1OC(C)=O	0.106
